According to PubChem BioAssay:
Active and inactive are the calls of the source.

What was measured:
[1] = binders of probe aFSTL3 on microarray, primary screen, stem cell growth factor project, biochemical, small-molecule microarray, fluorescence 635/667 (AID 1064); settings: higher = more signal;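 further: measures binding of the biotinylated anti-FSTL3 antibody to printed compounds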
[2] = binders from COS7 lysate, DM2A8 probe, primary screen, torsin A project, cell lysate, small-molecule microarray, fluorescence 635/667 (AID 1065); settings: higher = more signal, COS7 lysate expressing mutant human TOR1A
[3] = binders of probe aFGF2 on microarray, primary screen, stem cell growth factor project, biochemical, small-molecule microarray, fluorescence 635/667 (AID 1067); settings: higher = more signal;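 further: measures binding of biotinylated aFGF2 protein to printed compounds on slides; z-score merges feature fluorescence and signal-to-noise across triplicate slides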
[4] = binders of probe aFGF10 on microarray, primary screen, stem cell growth factor project, biochemical, small-molecule microarray, fluorescence 635/667 (AID 1071); settings: higher = more signal;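 further: score merges 667 nm spot intensity and signal to noise from triplicate slides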
[5] = biological target: Neurogenic locus notch homolog protein 2 (Homo sapiens) (UniProt Q04721); experiment: Notch2 binders on small-molecule microarrays, primary screen, biochemical, small-molecule microarray, 635 nm fluorescence, stem cell growth factors (AID 1073); settings: Notch2 binding, higher = more signal
[6] = biological target: Pro-neuregulin-1, membrane-bound isoform (Homo sapiens) (UniProt Q02297); experiment: NRG1 binders on small-molecule microarrays, primary screen, psychiatric disease protein project, biochemical, small-molecule microarray, fluorescence 635/667 (AID 1075); settings: NRG1 binding, 635 nm fluorescence, higher = more signal;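 further: score combines 667 nm spot fluorescence with signal to noise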
[7] = system: Neuregulin-1 EGF-like domain; experiment: binders of neuregulin-1 EGF-like domain, primary screen, biochemical, small-molecule microarray, 635 nm fluorescence (AID 1081); settings: small-molecule microarray binding, higher = more signal;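 further: binding of the protein to compounds printed on small-molecule microarray slides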
[8] = FRG1 promoter luciferase signal modulators, primary screen, FRG1 inhibition for FSHD, cell-based, C2C12 myotubes, firefly/Renilla luciferase, luminescence (AID 1084); settings: higher = more signal, called active from +8 up or from −8 down
[9] = binders of probe aFST on microarray, primary screen, stem cell growth factor project, biochemical, small-molecule microarray, fluorescence 635/667 (AID 1086); settings: higher = more signal;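 further: score merges 667 nm fluorescence with signal-to-noise of each printed compound spot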
[10] = binders of probe aHhip on microarray, primary screen, stem cell growth factor project, biochemical, small-molecule microarray, fluorescence 635/667 (AID 1087); settings: higher = more signal;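 further: score merges spot fluorescence at 667nm with spot signal to noise ratio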
[11] = system: PRMT1 (protein arginine N-methyltransferase 1); experiment: PRMT1 binders on small-molecule microarrays, primary screen, biochemical, small-molecule microarray, 635 nm fluorescence (AID 1088); settings: small-molecule microarray binding, higher = more signal;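 further: binding of Prmt1 protein to compounds spotted on small-molecule microarray slides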
[12] = yeast growth modulation, basal conditions, primary screen, YJM789 clinical isolate, OD600, 24 h (AID 1089);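 further: growth of clinical yeast isolate S. cerevisiae YJM 789 seeded 1000 cells per well; test concentration not given here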; settings: S. cerevisiae YJM789 growth, higher = more signal, called active from +8 up or from −8 down
[13] = fission yeast growth modulation, primary screen, strain 972, OD600, 24 h, no modulator (AID 1090);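 further: basal condition with compound alone and no growth modifier present; test concentration not given here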; settings: S. pombe 972 growth, higher = more signal, called active from +8 up or from −8 down
[14] = S. cerevisiae growth modulation with rapamycin, primary screen, strain BY4716, OD600, 96 h (AID 1091); settings: higher = more signal, called active from +8 up or from −8 down; further: test concentration not given here
[15] = biological target: Torsin-1A-interacting protein 2 (Homo sapiens) (UniProt Q8NFQ8); experiment: LULL1 binders on small-molecule microarray, primary screen, cell lysate, human LULL1 lysate, 635/667 nm fluorescence (AID 1092); settings: hLULL1 lysate binding, 635 nm fluorescence, higher = more signal;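 further: probe is lysate of COS7 cells overexpressing human LULL1; score merges per-feature 667 nm fluorescence with signal-to-noise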
[16] = E. coli growth modulation, two-sided OD650, primary screen, E. coli filamentation project, strain DRC41, 24 h (AID 1093); settings: OD650, 24 h, higher = more signal, called active from +8 up or from −8 down;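 further: MC1000 strain lacking acrAB efflux and sulA so SOS filamentation is blocked; test concentration not given here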
[17] = small-molecule microarray binders of probe aLefty2, primary screen, biochemical, biotinylated probe, 635/667 nm fluorescence (AID 1094); settings: higher = more signal;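 further: score merges spot fluorescence near 667 nm with spot signal-to-noise ratio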
[18] = system: Noggin (protein binding on small-molecule microarray); experiment: Noggin binders on small-molecule microarray, primary screen, biochemical, 635/667 nm fluorescence (AID 1095); settings: 635 nm fluorescence, higher = more signal;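 further: score merges 667 nm feature fluorescence with signal to noise over triplicate slides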
[19] = biological target: Neurogenic locus notch homolog protein 3 (Homo sapiens) (UniProt Q9UM47); experiment: NOTCH3 binders on small-molecule microarray, primary screen, biochemical, 635/667 nm fluorescence (AID 1096); settings: NOTCH3 binding, 635 nm fluorescence, higher = more signal
[20] = small-molecule microarray binders of probe aEGFR, primary screen, biochemical, biotinylated probe, 635/667 nm fluorescence (AID 1097); settings: higher = more signal;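 further: probe is a biotinylated anti-EGFR antibody binding compounds printed on slides; score combines fluorescence near 667 nm and signal to noise of each spot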

Sequence of Neurogenic locus notch homolog protein 2 (Homo sapiens) (Q04721 whole entry, looked up, canonical isoform): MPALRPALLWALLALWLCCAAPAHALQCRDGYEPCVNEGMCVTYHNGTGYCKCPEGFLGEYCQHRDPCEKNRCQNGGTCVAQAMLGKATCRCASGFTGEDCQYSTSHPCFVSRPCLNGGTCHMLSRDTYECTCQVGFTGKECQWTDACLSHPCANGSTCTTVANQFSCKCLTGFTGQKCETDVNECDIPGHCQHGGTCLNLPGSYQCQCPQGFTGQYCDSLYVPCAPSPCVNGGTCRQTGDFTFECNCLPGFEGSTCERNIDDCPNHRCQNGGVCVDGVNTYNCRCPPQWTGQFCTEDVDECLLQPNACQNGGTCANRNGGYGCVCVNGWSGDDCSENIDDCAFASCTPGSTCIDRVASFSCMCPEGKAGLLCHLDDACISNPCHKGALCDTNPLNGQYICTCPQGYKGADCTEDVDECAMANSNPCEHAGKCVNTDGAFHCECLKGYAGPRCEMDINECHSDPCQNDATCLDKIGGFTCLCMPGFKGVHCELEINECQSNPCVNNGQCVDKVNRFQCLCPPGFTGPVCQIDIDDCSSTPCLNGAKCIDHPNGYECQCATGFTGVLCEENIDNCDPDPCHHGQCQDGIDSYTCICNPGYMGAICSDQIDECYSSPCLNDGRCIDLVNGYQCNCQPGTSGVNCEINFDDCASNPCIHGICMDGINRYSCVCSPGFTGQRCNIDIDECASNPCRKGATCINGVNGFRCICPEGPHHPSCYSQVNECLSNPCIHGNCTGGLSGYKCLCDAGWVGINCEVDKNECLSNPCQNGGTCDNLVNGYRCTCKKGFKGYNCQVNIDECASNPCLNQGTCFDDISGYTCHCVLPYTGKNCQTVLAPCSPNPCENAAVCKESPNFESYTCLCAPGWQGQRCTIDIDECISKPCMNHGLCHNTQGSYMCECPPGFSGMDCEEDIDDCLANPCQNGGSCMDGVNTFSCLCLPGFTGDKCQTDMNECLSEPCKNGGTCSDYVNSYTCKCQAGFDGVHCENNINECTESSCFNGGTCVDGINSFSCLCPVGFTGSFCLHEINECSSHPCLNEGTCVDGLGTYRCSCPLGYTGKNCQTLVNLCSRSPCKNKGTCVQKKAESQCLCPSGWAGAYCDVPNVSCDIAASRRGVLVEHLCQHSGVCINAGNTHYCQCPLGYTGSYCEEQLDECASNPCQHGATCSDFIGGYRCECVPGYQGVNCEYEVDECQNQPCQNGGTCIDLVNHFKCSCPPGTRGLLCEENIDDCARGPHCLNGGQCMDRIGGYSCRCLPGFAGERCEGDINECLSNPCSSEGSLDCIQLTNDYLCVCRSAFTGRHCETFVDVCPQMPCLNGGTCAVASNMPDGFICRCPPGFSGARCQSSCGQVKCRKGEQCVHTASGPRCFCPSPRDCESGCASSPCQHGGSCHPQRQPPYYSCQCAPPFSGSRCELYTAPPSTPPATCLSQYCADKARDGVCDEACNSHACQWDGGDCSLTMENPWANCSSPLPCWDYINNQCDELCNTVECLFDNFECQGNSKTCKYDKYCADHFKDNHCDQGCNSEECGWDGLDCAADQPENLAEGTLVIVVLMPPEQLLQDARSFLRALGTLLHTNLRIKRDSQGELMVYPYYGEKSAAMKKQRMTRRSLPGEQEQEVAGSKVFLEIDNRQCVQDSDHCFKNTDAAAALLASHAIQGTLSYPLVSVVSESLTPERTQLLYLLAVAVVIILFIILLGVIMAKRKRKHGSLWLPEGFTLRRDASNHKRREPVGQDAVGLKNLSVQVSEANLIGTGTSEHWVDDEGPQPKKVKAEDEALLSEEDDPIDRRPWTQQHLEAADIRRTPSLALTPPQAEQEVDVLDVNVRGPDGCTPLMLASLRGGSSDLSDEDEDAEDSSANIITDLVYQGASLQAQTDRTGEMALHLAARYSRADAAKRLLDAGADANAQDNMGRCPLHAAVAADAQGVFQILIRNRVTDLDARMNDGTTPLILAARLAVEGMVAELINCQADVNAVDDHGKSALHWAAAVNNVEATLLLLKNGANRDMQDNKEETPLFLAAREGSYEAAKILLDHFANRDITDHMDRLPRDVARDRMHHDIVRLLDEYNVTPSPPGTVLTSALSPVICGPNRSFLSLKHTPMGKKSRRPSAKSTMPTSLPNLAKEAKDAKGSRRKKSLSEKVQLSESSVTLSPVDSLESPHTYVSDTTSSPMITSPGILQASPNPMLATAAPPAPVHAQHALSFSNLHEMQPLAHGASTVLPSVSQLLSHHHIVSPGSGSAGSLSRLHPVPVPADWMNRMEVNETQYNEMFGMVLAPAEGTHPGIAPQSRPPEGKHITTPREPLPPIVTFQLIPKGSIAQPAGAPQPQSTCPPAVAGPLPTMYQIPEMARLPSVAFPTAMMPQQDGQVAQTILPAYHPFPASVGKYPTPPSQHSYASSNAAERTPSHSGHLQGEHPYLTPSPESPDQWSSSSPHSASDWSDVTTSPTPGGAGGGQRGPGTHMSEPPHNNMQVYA
Sequence of Pro-neuregulin-1, membrane-bound isoform (Homo sapiens) (Q02297 whole entry, looked up, the tested form may be a part, canonical isoform): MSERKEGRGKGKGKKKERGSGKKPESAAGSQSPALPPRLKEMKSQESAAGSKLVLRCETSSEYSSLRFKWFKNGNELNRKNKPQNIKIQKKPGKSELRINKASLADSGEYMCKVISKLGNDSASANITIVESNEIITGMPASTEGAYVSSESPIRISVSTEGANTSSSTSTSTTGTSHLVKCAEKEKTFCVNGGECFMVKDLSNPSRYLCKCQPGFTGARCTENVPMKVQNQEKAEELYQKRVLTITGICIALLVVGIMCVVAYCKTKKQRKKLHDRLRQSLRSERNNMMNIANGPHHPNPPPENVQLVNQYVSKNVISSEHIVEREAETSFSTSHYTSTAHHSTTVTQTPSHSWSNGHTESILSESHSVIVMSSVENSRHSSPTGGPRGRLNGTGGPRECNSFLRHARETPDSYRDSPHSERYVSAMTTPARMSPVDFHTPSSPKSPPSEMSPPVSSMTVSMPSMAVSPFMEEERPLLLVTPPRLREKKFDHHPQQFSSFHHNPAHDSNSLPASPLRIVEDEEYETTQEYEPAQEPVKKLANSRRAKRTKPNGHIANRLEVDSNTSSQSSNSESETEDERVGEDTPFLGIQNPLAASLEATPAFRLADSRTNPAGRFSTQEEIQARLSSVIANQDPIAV
Sequence of Torsin-1A-interacting protein 2 (Homo sapiens) (Q8NFQ8 whole entry, looked up): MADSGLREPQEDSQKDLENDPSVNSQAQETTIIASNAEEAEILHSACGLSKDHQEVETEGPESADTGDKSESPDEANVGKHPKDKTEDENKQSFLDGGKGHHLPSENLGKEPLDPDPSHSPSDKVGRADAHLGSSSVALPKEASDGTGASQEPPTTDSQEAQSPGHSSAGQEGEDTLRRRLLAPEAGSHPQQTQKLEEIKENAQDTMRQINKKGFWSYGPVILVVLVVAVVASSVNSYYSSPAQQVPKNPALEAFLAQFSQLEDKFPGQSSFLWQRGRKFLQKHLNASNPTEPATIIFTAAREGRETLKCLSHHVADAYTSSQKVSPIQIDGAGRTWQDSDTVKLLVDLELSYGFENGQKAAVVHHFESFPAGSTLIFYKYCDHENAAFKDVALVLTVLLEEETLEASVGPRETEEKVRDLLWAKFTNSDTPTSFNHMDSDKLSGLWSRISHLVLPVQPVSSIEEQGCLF

Row | SMILES | composite z-score [1] | composite z-score [2] | composite z-score [3] | composite z-score [4] | composite z-score [5] | composite z-score [6] | composite z-score [7] | z-score [8] | composite z-score [9] | composite z-score [10] | composite z-score [11] | z-score [12] | z-score [13] | z-score [14] | composite z-score [15] | z-score [16] | composite z-score [17] | composite z-score [18] | composite z-score [19] | composite z-score [20]
1 | C[C@]1(C(=O)O)c2ccccc2C(=O)N(Cc2ccc(OC(F)(F)F)cc2)[C@H]1c1ccc(CO)cc1 | 0.592 | -0.139 | -0.0442 | -0.106 | -0.0052 | 0.787 | 0.509 | -1.27 (inactive) | 0.302 | -0.226 | -0.0461 | -0.691 (inactive) | -0.767 (inactive) | -0.686 (inactive) | 0.945 | 0.402 (inactive) | 0.122 | -0.94 | -0.505 | -0.179
2 | COCCCNC(=O)[C@@]1(c2ccc([N+](=O)[O-])cc2)CC(=O)N(C(C)C)[C@@H]1c1ccc(CO)cc1 | 0.135 | -0.169 | -0.059 | -0.0621 | -0.588 | -0.714 | 0.539 | 0.195 (inactive) | 0.116 | 0.526 | 0.197 | -0.411 (inactive) | -0.46 (inactive) | -0.363 (inactive) | 0.15 | 0.409 (inactive) | 0.701 | -0.363 | -0.617 | -0.071
3 | COCCOC(=O)N1C(=O)[C@@]2(c3cc(C#CC4=CCCCC4)ccc31)[C@H](c1ccc(O)cc1)N1[C@H](c3ccccc3)[C@H](c3ccccc3)OC(=O)[C@H]1[C@@H]2C(=O)NC[C@H](O)c1ccccc1 | -0.217 | 0.167 | 0.0059 | 0.824 | 1.18 | 1.3 | 1.2 | 0.675 (inactive) | 0.443 | -0.174 | 1.56 | 1.44 (inactive) | 0.236 (inactive) | 3.15 (inactive) | 2.51 | 0.12 (inactive) | -0.003 | 0.782 | 1.07 | 0.0397
4 | COCCOC(=O)N1C(=O)[C@@]2(c3cc(C#CCNC(N)=O)ccc31)[C@H](c1ccc(O)cc1)N1[C@H](c3ccccc3)[C@H](c3ccccc3)OC(=O)[C@H]1[C@@H]2C(=O)N1CCN(c2ncccn2)CC1 | -0.487 | 0.594 | 0.0762 | 0.661 | 0.629 | 1.19 | 1.1 | -0.523 (inactive) | 0.34 | -0.218 | 1.42 | 1.74 (inactive) | 1.94 (inactive) | 4.35 (inactive) | 3 | -0.561 (inactive) | 0.24 | 0.96 | 1.15 | 0.187
5 | C=C(CCCC)C(=O)CC[C@@H](OC(=O)c1cccnc1)c1ccc(OCCO)cc1 | -0.449 | 0.887 | -0.0894 | 0.681 | 0.214 | 0.89 | 1.19 | 0.84 (inactive) | 0.204 | -0.0645 | 1.48 | -0.405 (inactive) | -2.22 (inactive) | -0.861 (inactive) | 1.18 | -0.288 (inactive) | -0.113 | 1.93 | 0.952 | -0.0828
6 | Cc1ccccc1C(O)C1C=CC2C(=O)NC(=O)C2N1Nc1ccc(Cl)cc1Cl (stereo not given) | 0.51 | 0.328 | 0.0342 | 0.5 | 1.48 | 1.73 | 1.04 | 0.0623 (inactive) | 0.504 | -0.283 | 0.528 | -2.09 (inactive) | -2.81 (inactive) | 0.797 (inactive) | 2.27 | -1.24 (inactive) | 0.106 | 0.287 | 0.765 | -0.125
7 | C[C@@]12COC[C@]13C=C(Br)[C@H](C2)[C@@]1(CO1)C3=O | 0.129 | -1.21 | -0.04 | -0.455 | -0.895 | -0.708 | -1.12 | -0.293 (inactive) | -0.476 | -0.134 | -1.78 | -0.0556 (inactive) | -2.25 (inactive) | -0.0407 (inactive) | -2.15 | -0.768 (inactive) | -0.207 | -0.508 | -0.233 | -0.178
8 | COCCCNC(=O)[C@@]1(Sc2ccc(C)cc2)CC(=O)N(Cc2ccccc2Cl)[C@@H]1c1ccc(CO)cc1I | 0.386 | -0.983 | -0.191 | -0.304 | -0.911 | 1.08 | 0.449 | -2.5 (inactive) | -0.431 | -0.0994 | -0.76 | -0.89 (inactive) | -2.01 (inactive) | 0.0449 (inactive) | 1.04 | 0.668 (inactive) | -0.0654 | -0.691 | -0.318 | -0.249
9 | CO[C@H]1O[C@H](CO)[C@@H](OC(=O)Nc2cccc(F)c2)[C@H](OC(=O)Nc2ccccc2-c2ccccc2)[C@H]1OC(=O)Nc1ccccc1-c1ccccc1 | -0.24 | 0.368 | 0.0591 | 0.64 | 1.53 | 1.72 | 1.35 | 0.322 (inactive) | 1.36 | -0.247 | 1.54 | -0.455 (inactive) | 2.19 (inactive) | 1.39 (inactive) | 3.08 | -0.158 (inactive) | 0.0361 | 0.928 | 1.06 | -0.0225
10 | C=C(/C(=C/C[C@H](OC(=O)c1ccncc1)c1ccccc1OCCO)c1cnc2ccccc2c1)C(C)C | -0.145 | 0.763 | -0.0316 | 1.18 | 1.55 | 1.01 | 1.22 | -0.0406 (inactive) | 0.853 | -0.112 | 1.54 | -2.36 (inactive) | -0.555 (inactive) | 2.22 (inactive) | 2.27 | -0.0584 (inactive) | -0.0632 | 1.13 | 1.02 | -0.0828
